Screening data as filed in PubChem.
IEC-6 cytotox = counter-screen for KLF5 inhibitors: cytotoxicity in IEC-6 cells; 290,000 compounds, 0.78% hits; AID 1825; IEC-6 cytotoxicity, luminescence viability; inhibition, % at 5 µM; in the data active = inhibition above about 22%;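 also: 0% = plate median of test compound wells and 100% = cytotoxic reference compound wells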
KLF5 inh = suppresses KLF5 promoter-driven expression; DLD-1 KLF5 promoter-luciferase reporter, luminescence; inhibition, % at 5 µM; 290,000 compounds, 0.23% hits; AID 1700;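 active = inhibition above a per-plate limit of that plate's mean compound inhibition plus 3 SD, cut at about 60% in these data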;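 also: 0% = DMSO wells and 100% = LY294002 at 200 µM; higher means less KLF5 promoter-driven luciferase light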
APP 5UTR inh = APP translation inhibition. SH-SY5Y APP 5'UTR-luciferase reporter, luminescence. inhibition, % at 2 µM. 190,000 compounds, 0.82% hits. AID 1285;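 active = inhibition above a set limit, derived from the sample mean plus 3 SD, cut at about 45% in these data; inconclusive = one replicate passes the limit while the other fails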
BaF3 tox = reduces parental Ba/F3 cell viability, JAK2V617F counter-screen | CellTiter-Glo ATP luminescence | inhibition, % at 5.6 µM | 220,000 compounds, 1.1% hits | AID 1486;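 active = inhibition above a per-campaign cutoff, the mean inhibition of all tested compounds plus 3 SD, cut at about 27% in these data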;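 also: 0% = DMSO wells and 100% = JAK Inhibitor I control wells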
aSyn 5UTR inh = MLPCN primary screen, SNCA 5' untranslated region. alpha-synuclein 5'UTR reporter, inhibitor activity. inhibition, % (tested at 7.5 µM). 300,000 compounds, 0.82% hits. AID 1813; in the data active = inhibition above about 60%; inconclusive = no clear call, values can overlap the other calls;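 also: H4 neuroglioblastoma cells stably carrying SNCA 5'UTR luciferase fusion; 0% = DMSO wells and 100% = positive control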
Ba/F3 V617F tox = lowers viability of Ba/F3 cells expressing EpoR and JAK2V617F. ATP luminescence. inhibition, % at 5.6 µM. 220,000 compounds, 1.1% hits. AID 1446;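 active = inhibition above the campaign mean plus 3 SD over all tested compounds, cut at about 24% in these data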;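 also: cytokine-independent growth of Ba/F3 cells driven by EpoR plus mutant JAK2; 0% = DMSO-treated cells and 100% = JAK inhibitor I control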
BaF3 tox 2 = reduces parental Ba/F3 viability, JAK2V617F counter-screen; inhibition, % at 5.6 µM; shares compounds with Ba/F3 V617F tox; 580 compounds, 31% hits; CellTiter-Glo luminescence; cells kept alive by added IL-3; AID 1520;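 active = cell growth inhibition above the hit limit set in the earlier mutant JAK2 cell screen, cut at about 27% in these data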;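 also: plate controls were DMSO-treated cells for no effect and JAK Inhibitor I control wells for full effect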
JAK2V617F conf = Ba/F3 EpoR-JAK2V617F viability loss, confirmation; CellTiter-Glo luminescence; shares compounds with Ba/F3 V617F tox; 580 compounds, 66% hits; AID 1521; inhibition, % at 5.6 µM;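 active = mean inhibition above the hit cutoff derived in the earlier primary screen, cut at about 25% in these data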;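 also: 0% = DMSO-treated cells and 100% = JAK inhibitor I control wells; higher means lower luminescence from reduced cell ATP and viability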
* = called active by the depositor. An excerpt weighted towards active compounds, which were near 2.2% of everything screened.

`COc1ccc(/C=N/NC(=O)CCn2cnc(-c3ccccc3)c2-c2ccccc2)cc1` gave IEC-6 cytotox 40*, KLF5 inh 9, APP 5UTR inh 89*, BaF3 tox 11, aSyn 5UTR inh inconclusive, Ba/F3 V617F tox 47*, BaF3 tox 2 62* and JAK2V617F conf 94*.
`CCOC(=O)N1CCN(S(=O)(=O)c2ccc(C(=O)NNc3nc4c(C)cccc4s3)cc2)CC1` gave IEC-6 cytotox -5, KLF5 inh 2, APP 5UTR inh -28, BaF3 tox 1, aSyn 5UTR inh 50 and Ba/F3 V617F tox -5.
Screening O=C(/C=C1\NC2(CCCC2)Cc2ccccc21)C(=O)N/N=C/c1ccc(O)c(O)c1 returned IEC-6 cytotox 4, KLF5 inh 4, APP 5UTR inh 31, BaF3 tox 3, aSyn 5UTR inh -29, Ba/F3 V617F tox 45*, BaF3 tox 2 12 and JAK2V617F conf 95*.
For Cc1ccc2c(c1)C(=O)C(=O)N2CCCOc1ccccc1 the results were IEC-6 cytotox 4, KLF5 inh -13, APP 5UTR inh 0, BaF3 tox 10, aSyn 5UTR inh -68 and Ba/F3 V617F tox 2.
Cc1cccc(Cc2nnc(CCC(=O)N(CC3CC3)CC3CCCO3)o2)c1 (stereo unspecified) was read as IEC-6 cytotox 0, KLF5 inh -73, APP 5UTR inh -50, BaF3 tox 4, aSyn 5UTR inh -112 and Ba/F3 V617F tox -1.
Cc1cc2cc(CCNC(=O)CCCc3ccccc3)c(=O)[nH]c2cc1C was read as IEC-6 cytotox 2, KLF5 inh -1 and aSyn 5UTR inh 4.
Cc1[nH]c(=O)nc2c1CCC2 was read as IEC-6 cytotox 2, KLF5 inh -15, APP 5UTR inh -20, BaF3 tox 0, aSyn 5UTR inh -4, Ba/F3 V617F tox 30*, BaF3 tox 2 -7 and JAK2V617F conf -10.
For Nc1[nH]n(-c2ccccc2)c(=O)c1N=Nc1ccc2c(c1)OCO2 the results were IEC-6 cytotox 4, KLF5 inh -58, BaF3 tox 6, aSyn 5UTR inh -205, Ba/F3 V617F tox 27*, BaF3 tox 2 57* and JAK2V617F conf 44*.
O=C(NC(NC1CCS(=O)(=O)C1)C(Cl)(Cl)Cl)c1ccc(Br)cc1 (stereo unspecified) was read as IEC-6 cytotox 15, KLF5 inh 18, APP 5UTR inh 12, BaF3 tox 9, aSyn 5UTR inh 26, Ba/F3 V617F tox 36*, BaF3 tox 2 1 and JAK2V617F conf 24*.
`Cn1ccnc1/C(=N\NC(=O)c1ccccc1)c1cccc([N+](=O)[O-])c1` gave IEC-6 cytotox 2, KLF5 inh 1, APP 5UTR inh -11, BaF3 tox -1, aSyn 5UTR inh 13 and Ba/F3 V617F tox -4.
Screening COc1ccc(-c2cc(C(=O)N/N=C/c3ccc(OC)c(COCC(F)(F)C(F)F)c3)c3ccccc3n2)c(OC)c1 returned IEC-6 cytotox 4, KLF5 inh -19, APP 5UTR inh 4, BaF3 tox 4, aSyn 5UTR inh 32, Ba/F3 V617F tox 49*, BaF3 tox 2 -2 and JAK2V617F conf 6.
Clc1ccc2c(NCc3cccs3)ncnc2c1 was read as IEC-6 cytotox 5, KLF5 inh -11 and aSyn 5UTR inh -24.
Screening Cc1cc(C)c2nc(-c3ccccn3)cc(C(=O)n3cccn3)c2c1 returned IEC-6 cytotox -2, KLF5 inh -3, APP 5UTR inh 12, BaF3 tox 6, aSyn 5UTR inh -9 and Ba/F3 V617F tox 7.
`COc1ccc(CNC(=O)C/C(C)=N/NC(=O)c2ccc(OC)cc2OC)cc1` gave IEC-6 cytotox 4, KLF5 inh 15 and aSyn 5UTR inh 2.
O=C1NC(=O)/C(=C/c2cccc([N+](=O)[O-])c2)N1 was read as IEC-6 cytotox -6, KLF5 inh -16, BaF3 tox 0, aSyn 5UTR inh 11 and Ba/F3 V617F tox -2.
COc1cccc([C@@H]2Oc3ccc(OC)cc3C(=O)[C@H]2OC(=O)NCc2ccc3c(c2)OCO3)c1 was read as IEC-6 cytotox 1, KLF5 inh -10, APP 5UTR inh -52, BaF3 tox 11, aSyn 5UTR inh -137 and Ba/F3 V617F tox 5.
For Cc1nc2ccccc2n1S(=O)(=O)c1cc(C(=O)O)ccc1Cl the results were IEC-6 cytotox 3, KLF5 inh 3 and aSyn 5UTR inh -1.
Screening COc1ccc2nc(C)cc(Sc3nc4ccccc4s3)c2c1 returned IEC-6 cytotox 18, KLF5 inh -22, BaF3 tox 5, aSyn 5UTR inh 5, Ba/F3 V617F tox 32*, BaF3 tox 2 17 and JAK2V617F conf 55*.
Screening CN(C)c1nc(N2CCN(c3ccc(F)cc3)CC2)c(C#N)c(=O)o1 returned IEC-6 cytotox 0, KLF5 inh -2, APP 5UTR inh 4, BaF3 tox 13, aSyn 5UTR inh 34, Ba/F3 V617F tox 28*, BaF3 tox 2 -3 and JAK2V617F conf -8.
Nc1nc(=S)c2ncn(C3OC(CO)C(O)C3O)c2[nH]1 (stereo unspecified) was read as IEC-6 cytotox 10, KLF5 inh -27, BaF3 tox 25, aSyn 5UTR inh 18, Ba/F3 V617F tox 45*, BaF3 tox 2 7 and JAK2V617F conf 30*.
For CCOc1cc(C(=O)Nc2ccccc2F)cc(Br)c1OCC the results were IEC-6 cytotox 3, KLF5 inh -12, APP 5UTR inh -10, BaF3 tox 9, aSyn 5UTR inh -1 and Ba/F3 V617F tox 1.
`Nc1c(-c2ccc3c(c2)OCCO3)oc2ccccc2c1=O` gave IEC-6 cytotox 3, KLF5 inh -100 and aSyn 5UTR inh -145.
O=c1[nH][nH]c(=S)n1-c1ccccc1C(F)(F)F was read as IEC-6 cytotox -2, KLF5 inh 1, BaF3 tox 0 and Ba/F3 V617F tox -4.
For COc1cc(CN2CC(=O)N(c3cc(Cl)ccc3C)C2=S)cc(OC)c1OC the results were IEC-6 cytotox -1, KLF5 inh -1 and aSyn 5UTR inh 30.
Screening NC(=S)N/N=C/c1cccc(O)c1O returned IEC-6 cytotox -5, KLF5 inh -18, APP 5UTR inh -7, BaF3 tox 8, aSyn 5UTR inh -94 and Ba/F3 V617F tox 1.
For C/C(=C\C(=O)O)CC(=O)O the results were IEC-6 cytotox 5, KLF5 inh -7, APP 5UTR inh -14, BaF3 tox 4, aSyn 5UTR inh -4, Ba/F3 V617F tox 53*, BaF3 tox 2 -6 and JAK2V617F conf -7.
Screening CCOC(=O)C(C)Oc1cccc2c(=O)n(CC(=O)NCc3ccc(F)cc3)ccc12 (stereo unspecified) returned IEC-6 cytotox 10, KLF5 inh 34, BaF3 tox 22, aSyn 5UTR inh 68*, Ba/F3 V617F tox 29*, BaF3 tox 2 62* and JAK2V617F conf 97*.
